# AI-2 QS modul: Vibrio harveyi AI-2 quorum sensing modulators, primary screen, JMH597 strain, luminescence/OD600 ratio; 0.4% of 300,000 active; activity change, % at 7.5 µM; Vibrio harveyi JMH597 AI-2 luminescence/OD600 ratio, 9 h; active compounds read low; strain lacks LuxN and CqsS sensors; 0 = neutral-control median; in the data active = activity change below about -75%, passing the limit was not always enough;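 also: luminescence divided by OD600 gain over 9 h not by final OD600 alone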
# DSG3 Ab inh: inhibitors of pemphigus antibody binding to DSG3, primary screen, biochemical, bead-based, flow cytometry, scFv-GFP. Desmoglein-3 (Homo sapiens), P32926. DSG3-coupled beads, scFv-anti-DSG3-GFP binding; active compounds read low. binding (percent of control), % at 10 µM. 0.48% of 310,000 active;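 active = binding more than 3 SD below its plate's average and above zero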;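 also: hits lower antibody fragment binding to DSG3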
# VLA-4 inh: inhibition in human VLA-4 binding assay, primary screen, VLA-4 allosteric modulator project, MLPCN library, flow cytometry, VLA-4 expressing cells | Integrin alpha-4 (Homo sapiens), P13612 | ligand binding flow cytometry | inhibition, % (about 7 µM as worked out from the volumes in the protocol) | 0.2% of 330,000 active; in the data active = inhibition above about 50%
# NTR1 agonist: agonists of human NTR1, primary screen, imaging, U2OS cells, beta-arrestin-GFP, high content | Neurotensin receptor type 1 (Homo sapiens), P30989 | NTR1-U2OS beta-arrestin-GFP spot imaging, agonist mode | activation, % at 20 µM | 0.17% of 330,000 active;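 active = activation at or above 40% of the spot to cytoplasm intensity ratio, with at least 20 cells analyzed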;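 also: 0% = DMSO without peptide and 100% = 100 nM NTR1 peptide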
# Starred values were filed as active, the others as inactive; nt = not tested or not shown. Compounds with a hit are over-represented: about 1.1% of the library has one in this group of screens.
SMILES,AI-2 QS modul,DSG3 Ab inh,VLA-4 inh,NTR1 agonist
CCOc1ccc(N2CC(C(=O)Nc3ccccn3)CC2=O)cc1 (stereo unspecified),14,114,0,0
CCOc1ccccc1NC(=O)Cn1c(=O)oc2ccccc21,15,104,0,0
COc1cccc(-c2nc(NCc3ccco3)c3ccccc3n2)c1O,22,64*,28,0
CC(=O)c1c(C)[nH]c(C(=O)OCC(=O)N(CC(C)C)C2CCS(=O)(=O)C2)c1C (stereo unspecified),nt,93,nt,0
COc1cc(/C=N/NC(=O)CCn2nnc3ccccc32)ccc1O,-3,103,-6,3
O=C(CNC(=S)NC(=O)c1cccs1)c1ccccc1,1,107,11,5
Cn1ncc(Cl)c1C(=O)NC1CCCC1,7,101,4,1
c1nc(SSc2ncnc3nc[nH]c23)c2[nH]cnc2n1,nt,66*,nt,nt
CCC(CC)C(=O)Nc1nnc(S(=O)(=O)N2c3ccccc3CC2C)s1 (stereo unspecified),-1,-14*,36,10
CCOc1ccc(Oc2c(/C=N/NC(N)=O)c(C)nn2-c2ccccc2)cc1,1,91,6,3
c1ccc(CSc2ccc(-c3ccco3)nn2)cc1,-77*,127,-1,0
CCCc1cc(=O)oc2cc(OCC(=O)N(C)C)c(Cl)cc12,7,2.6*,5,0
CCCc1cc(=O)oc2cc(OCC(=O)NCC(O)c3ccccc3)ccc12 (stereo unspecified),15,0.7*,5,1
O=C(Nc1ccccc1F)c1ccc([N+](=O)[O-])s1,-115*,103,17,0
Cc1cc(NC(=O)CCCN2C(=O)/C(=C/c3cccs3)SC2=S)no1,15,16*,17,2
O=C(NCc1nc(-c2ccccc2)no1)c1cccs1,-79*,83,8,1
CN(C(=O)COC(=O)c1ccccc1SCC(=O)N1CCCC1)C1CCS(=O)(=O)C1 (stereo unspecified),18,nt,-23,0
Cc1cccc(C(=O)Nc2ccc(S(=O)(=O)Nc3nc(C)cc(C)n3)cc2)c1,13,14*,-3,2
COC(=O)C(C(=O)OC)c1ccc(NC(=O)c2cccc(Cl)c2)cc1,12,85*,6,0
O=C(NCc1ccc2c(c1)OCO2)c1cccc(C(=O)NCc2ccc3c(c2)OCO3)c1,-85*,99,9,2
O=C(Cn1ncc2c([nH]c3ccccc32)c1=O)N1CCN(c2ccccn2)CC1,8,-6.6*,10,-1
COc1ccc(C(=O)Nc2ccc3[nH]ccc3c2)cc1,-28,107,18,1
COc1cc2c(cc1NC(=S)NC(=O)/C=C/c1ccc(OC)c(OC)c1)oc1ccccc12,nt,68*,nt,nt
CC(=O)OCC(=O)C1(O)CCC2C3CCC4=CC(=O)CCC4(C)C3C(O)CC21C (stereo unspecified),nt,95,nt,nt
C[C@]12CC[C@@H]3c4ccc(O)cc4CC[C@H]3[C@@H]1CC[C@@H]2O,6,53*,36,0
SMILES,AI-2 QS modul,DSG3 Ab inh,VLA-4 inh,NTR1 agonist
O=S(=O)(Nc1ccc(S(=O)(=O)N2CCCC2)cc1)c1ccccc1Br,nt,101,3,-2
O=C(NC(=S)NNC(=O)c1ccc(Cl)cc1Cl)c1cccnc1,80,95,7,2
C=C1CCC(OC(C)=O)C2(C)CCC3C(C)C(=O)OC3C12O (stereo unspecified),12,93,-8,-1
CCc1cc(CNC(=O)C2CCC(=O)N(Cc3ccccc3F)C2)on1 (stereo unspecified),nt,96,nt,nt
CCCCOc1ccc(C(=O)NCC(=O)OCCCOC(=O)CNC(=O)c2ccc(OCCCC)cc2)cc1,nt,100,nt,nt
CC1(CCC(=O)O)C(=O)CCC2C1CCC1(C)C2CCC1(C)O (stereo unspecified),nt,93,nt,nt
O=C(NCCc1cccnc1)c1cc(COc2ccc(F)cc2F)on1,-76*,109,8,1
CCCCCCC(=O)Oc1cccc(C2=CC(=O)CC(C)(C)C2=O)c1,nt,100,nt,nt
CCN(CC(=O)Nc1ccc(NC(C)=O)cc1)C(=O)CCN1C(=O)C2CC=CCC2C1=O (stereo unspecified),nt,105,nt,-1
Cc1nc2nc(-c3ccco3)[nH]n2c(=O)c1C,15,65*,7,-1
COc1cccc(-c2sc3ccc(OC)cc3c2-c2cc(F)cc(OC)c2)c1,nt,102,-11,0
CC(C)Oc1ccc(CNC(=O)CC(c2ccccc2)c2cc(Cl)ccc2O)cc1 (stereo unspecified),42,98,-2,51*
Cc1cccc(C(=O)OCC(=O)NCCN2C(=O)CSC2=O)c1[N+](=O)[O-],nt,nt,-5,-1

# Compound activity: PubChem, several laboratories
